Measurements as given in PubChem BioAssay (NCI).
This is part of a sample that, as a whole, favours compounds with a hit. Of some 83,000 tested, about 20% had one in any assay.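 Plates (96-well) were seeded with cells, treated with compound at one concentration, and incubated for 48 hours before percent growth was determined.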 Calls of active or inactive are those of the source. The calls were made as follows: active = growth percent below 10; inactive = the rest.

Legend:
Assay in all cases: NCI-60 one-dose screen, 48 h (100 = growth as untreated, 0 = no growth, -100 = all killed)
Settings in all cases: 10 µM unless noted
SK-MEL-2 melanoma = test system: SK-MEL-2 melanoma
EKVX NSCLC = test system: EKVX NSCLC
SN12C renal = test system: SN12C renal
UO-31 renal = test system: UO-31 renal
TK-10 renal = test system: TK-10 renal
ACHN renal = test system: ACHN renal
CAKI-1 renal = test system: CAKI-1 renal
A498 renal = test system: A498 renal
CCRF-CEM leukemia = test system: CCRF-CEM leukemia
MOLT-4 leukemia = test system: MOLT-4 leukemia

Measured: growth

CN1CCOCCN(C)Cc2ccc3ccc(cc3c2)CN(C)CCOCCN(C)Cc2ccc3ccc(cc3c2)C1
inactive: SK-MEL-2 melanoma 114% | EKVX NSCLC 106% | SN12C renal 92.6% | UO-31 renal 80.8% | TK-10 renal 97.4% | ACHN renal 98.5% | CAKI-1 renal 77.7% | A498 renal 79.1% | CCRF-CEM leukemia 56.3% | MOLT-4 leukemia 74%

CS(=O)(=O)Nc1cc(-c2ccc3ncnc(Nc4ccc(F)c(Cl)c4)c3c2)ccc1Cl
inactive: SK-MEL-2 melanoma 62.5% | EKVX NSCLC 20.9% | SN12C renal 52.7% | UO-31 renal 36.5% | TK-10 renal 17.3% | ACHN renal 27.2% | CAKI-1 renal 18.1% | CCRF-CEM leukemia 30.2% | MOLT-4 leukemia 40.2%
active: A498 renal 6.7%

Cc1ccc2c(c1)sc1nc(-c3c[nH]c4ccccc34)c(Nc3ccccc3)n12
inactive: SK-MEL-2 melanoma 109% | EKVX NSCLC 101% | SN12C renal 102% | UO-31 renal 77.3% | TK-10 renal 114% | ACHN renal 100% | CAKI-1 renal 79.8% | A498 renal 109% | CCRF-CEM leukemia 107% | MOLT-4 leukemia 98.7%

Cc1nc2sc(C(=O)Nc3cccc(Cl)c3C)c(N)c2cc1C(=O)/C=C/c1ccccc1
active: SN12C renal -55.6% | UO-31 renal -60.1% | TK-10 renal -12.9% | ACHN renal 3.93% | CAKI-1 renal -62.1% | A498 renal -6.27% | CCRF-CEM leukemia 8.78%
inactive: SK-MEL-2 melanoma 33.8% | EKVX NSCLC 43.9% | MOLT-4 leukemia 16.8%

N#Cc1c(-c2ccccc2)nc2c(c(-c3ccccc3)nn2-c2ccccc2)c1-c1ccc(N2CCCCC2)cc1
inactive: SK-MEL-2 melanoma 110% | EKVX NSCLC 99.5% | SN12C renal 99.4% | UO-31 renal 84.9% | TK-10 renal 103% | ACHN renal 101% | CAKI-1 renal 86.1% | A498 renal 97.7% | CCRF-CEM leukemia 96.5% | MOLT-4 leukemia 95.5%

OC1(c2ccccc2)c2ccccc2N(c2ccccc2)c2ccc(Cl)cc21 (stereo not given)
active: SK-MEL-2 melanoma -72.1% | EKVX NSCLC -81.8% | SN12C renal -81.6% | UO-31 renal -95% | TK-10 renal -95.5% | ACHN renal -99.5% | CAKI-1 renal -9.02% | A498 renal -62.6% | CCRF-CEM leukemia -13% | MOLT-4 leukemia 1.26%

O=C(CSc1nnnn1-c1ccccc1)Nc1ccc(Oc2ccccc2)cc1
inactive: SK-MEL-2 melanoma 81% | EKVX NSCLC 100% | SN12C renal 88.4% | UO-31 renal 77.2% | TK-10 renal 119% | ACHN renal 99.7% | CAKI-1 renal 107% | A498 renal 103% | CCRF-CEM leukemia 114% | MOLT-4 leukemia 91.7%

O=c1oc2c(cnc3ccccc32)cc1-c1cccc(Cl)c1
inactive: SK-MEL-2 melanoma 118% | EKVX NSCLC 99.1% | SN12C renal 98.3% | UO-31 renal 90.4% | TK-10 renal 118% | ACHN renal 104% | CAKI-1 renal 92% | A498 renal 83.1% | CCRF-CEM leukemia 76.5% | MOLT-4 leukemia 96.3%

CC/C(=C(/c1ccc(O)cc1)c1ccc(OCCN2CCCCC2)cc1)c1ccc(OC)cc1
inactive: SK-MEL-2 melanoma 97.4% | EKVX NSCLC 87% | SN12C renal 91.1% | UO-31 renal 70% | TK-10 renal 86.6% | ACHN renal 91.3% | CAKI-1 renal 91.2% | A498 renal 83.2% | CCRF-CEM leukemia 42.1% | MOLT-4 leukemia 23%

Nc1nc(N(Cc2ccccc2)c2ccccc2)c2cn[nH]c2n1
inactive: SK-MEL-2 melanoma 111% | EKVX NSCLC 75.3% | SN12C renal 85.8% | UO-31 renal 75% | TK-10 renal 92.2% | ACHN renal 71.2% | CAKI-1 renal 31.9% | A498 renal 69.9% | CCRF-CEM leukemia 92.6% | MOLT-4 leukemia 62.2%

Nc1nc(N)c2c(n1)NC(c1cccc(Nc3ccnc4cc(C(F)(F)F)ccc34)c1)CC(c1ccc3c(c1)OCO3)=N2 (stereo not given)
inactive: SK-MEL-2 melanoma 61.6% | EKVX NSCLC 76.7% | SN12C renal 81.6% | UO-31 renal 69.2% | TK-10 renal 90.1% | ACHN renal 102% | CAKI-1 renal 59.6% | A498 renal 87.9% | CCRF-CEM leukemia 50.9% | MOLT-4 leukemia 29%

CCCCCCCCCCOC(=O)c1nn(C(C)=O)c2cc(C)c(C)cc12
inactive: SK-MEL-2 melanoma 104% | EKVX NSCLC 91.6% | SN12C renal 102% | UO-31 renal 71.7% | TK-10 renal 104% | ACHN renal 97.1% | CAKI-1 renal 88.8% | A498 renal 79.1% | CCRF-CEM leukemia 92.2% | MOLT-4 leukemia 82.7%

CCOc1ncc([N+](=O)[O-])c(OCC)n1
inactive: SK-MEL-2 melanoma 103% | EKVX NSCLC 122% | SN12C renal 91.8% | UO-31 renal 106% | TK-10 renal 115% | ACHN renal 106% | CAKI-1 renal 116% | A498 renal 111% | CCRF-CEM leukemia 101% | MOLT-4 leukemia 90.9%

O=C(NCCCCCCNC(=O)OCc1ccc2c(Cl)cc(Cl)c(O)c2n1)OCc1ccc2c(Cl)cc(Cl)c(O)c2n1
inactive: A498 renal 34.9%
active: SK-MEL-2 melanoma -62% | EKVX NSCLC -69% | SN12C renal -93.4% | UO-31 renal -100% | TK-10 renal -90.3% | ACHN renal -97.5% | CAKI-1 renal -87.8% | CCRF-CEM leukemia 2.24% | MOLT-4 leukemia -2.75%

COc1cc(O)c2c(=O)c3c(CC=C(C)C)cc(OC)c(O)c3oc2c1
inactive: SK-MEL-2 melanoma 29.1% | EKVX NSCLC 53.7% | SN12C renal 40.2% | UO-31 renal 43.7% | TK-10 renal 66.6% | ACHN renal 50.3% | CAKI-1 renal 44% | A498 renal 31.1% | CCRF-CEM leukemia 16.5% | MOLT-4 leukemia 25.6%

COC12C=C/C(=C(/C(=O)OCCSc3ccnn3C)C(=O)CCCCCCCCC3(OC)C=C/C(=C(/C(=O)OCCSc4ccnn4C)C(=O)CCCCCCCC1)O3)O2
active: EKVX NSCLC 9.41% | SN12C renal -4.94% | ACHN renal 4.65% | A498 renal -53.5% | MOLT-4 leukemia -0.956%
inactive: SK-MEL-2 melanoma 12.3% | UO-31 renal 14.8% | TK-10 renal 39.9% | CAKI-1 renal 26.6% | CCRF-CEM leukemia 11.1%

COCCn1cc(-c2csc(-c3c[nH]c4ccccc34)n2)c2cccnc21
inactive: SK-MEL-2 melanoma 18.3% | EKVX NSCLC 31.8% | SN12C renal 64.3% | UO-31 renal 44% | TK-10 renal 34.9% | ACHN renal 49.6% | CAKI-1 renal 56.2% | A498 renal 17.7% | CCRF-CEM leukemia 36.7% | MOLT-4 leukemia 25.7%

CCOC(=O)C/C(=N\Nc1cc(=O)[nH]c2ccc(C)cc12)C(=O)OCC
inactive: SK-MEL-2 melanoma 108% | EKVX NSCLC 109% | SN12C renal 101% | UO-31 renal 86.7% | TK-10 renal 101% | ACHN renal 99% | CAKI-1 renal 94.6% | A498 renal 112% | MOLT-4 leukemia 18.3%
active: CCRF-CEM leukemia -57.2%

CN(C)c1ccc([C@@H](C(=O)Nc2cccc([N+](=O)[O-])c2)N(C(=O)c2cc3ccccc3[nH]2)c2cccc([N+](=O)[O-])c2)cc1
inactive: SK-MEL-2 melanoma 113% | EKVX NSCLC 90.7% | SN12C renal 97.8% | UO-31 renal 67.6% | TK-10 renal 117% | ACHN renal 93.3% | CAKI-1 renal 92.5% | A498 renal 70.5% | CCRF-CEM leukemia 96.1% | MOLT-4 leukemia 92%

CCCC(=O)NC(c1ccc2c(c1)OCO2)c1cc(Cl)c2cccnc2c1O (stereo not given)
inactive: SK-MEL-2 melanoma 58.7% | EKVX NSCLC 30.1% | SN12C renal 38.1% | TK-10 renal 37.6% | ACHN renal 18.1% | CAKI-1 renal 18.1% | A498 renal 43.6% | CCRF-CEM leukemia 13.2% | MOLT-4 leukemia 16.6%
active: UO-31 renal -8.37%

CCN(CC)CCOc1ccc(Nc2ncc3cc(-c4c(Cl)cccc4Cl)c(=O)n(CCOC)c3n2)cc1
inactive: SK-MEL-2 melanoma 34.8% | EKVX NSCLC 27.3% | SN12C renal 10.5%
active: UO-31 renal -88.9% | TK-10 renal -55.5% | ACHN renal 5.69% | CAKI-1 renal 2.96% | A498 renal -75.9% | CCRF-CEM leukemia 4.55% | MOLT-4 leukemia 1.6%

Oc1nc(NCc2ccccc2)sc1/C=C1\C=Nc2ncccc21
inactive: SK-MEL-2 melanoma 72.9% | EKVX NSCLC 73.7% | SN12C renal 72.8% | UO-31 renal 84.8% | TK-10 renal 64.4% | ACHN renal 29.2% | CAKI-1 renal 74.6% | A498 renal 63.4% | CCRF-CEM leukemia 49.6% | MOLT-4 leukemia 52.4%

CC(C)(C)CC(C)(C)Nc1c(-c2c(O)c3ccccc3oc2=O)nc2sc3ccccc3n12
inactive: SK-MEL-2 melanoma 66.2% | EKVX NSCLC 26.6% | SN12C renal 51% | UO-31 renal 16% | TK-10 renal 32.3% | ACHN renal 33.7% | CAKI-1 renal 23.5% | A498 renal 69.6% | CCRF-CEM leukemia 23.4% | MOLT-4 leukemia 28.5%

CCOC(=O)c1cn2ncnc(Oc3ccc(NC(=O)NC4CC4)c(Cl)c3)c2c1C
active: A498 renal -0.592%
inactive: SK-MEL-2 melanoma 110% | EKVX NSCLC 89.8% | SN12C renal 79.9% | UO-31 renal 65.3% | TK-10 renal 113% | ACHN renal 96.4% | CAKI-1 renal 101% | CCRF-CEM leukemia 89.2% | MOLT-4 leukemia 88.8%

O=C(Nc1ncc(Cc2ccccc2)s1)c1sc2ccccc2c1Cl
inactive: SK-MEL-2 melanoma 20.8% | EKVX NSCLC 30.2% | SN12C renal 39.5% | UO-31 renal 39% | TK-10 renal 38.8% | ACHN renal 39.8% | CAKI-1 renal 29.5% | A498 renal 15.1% | CCRF-CEM leukemia 18.8% | MOLT-4 leukemia 31.4%

CCCCn1c(NC(C)=O)c(S(=O)(=O)c2ccccc2)c2nc3ccccc3nc21
inactive: SK-MEL-2 melanoma 121% | EKVX NSCLC 95.5% | SN12C renal 103% | UO-31 renal 92% | TK-10 renal 99.7% | ACHN renal 106% | CAKI-1 renal 104% | A498 renal 87.3% | CCRF-CEM leukemia 77.7% | MOLT-4 leukemia 82.5%

COC(=O)Cn1c2c(c3c(OC)cccc31)C(=O)c1ccccc1-2
inactive: SK-MEL-2 melanoma 109% | EKVX NSCLC 103% | SN12C renal 91.4% | UO-31 renal 82.5% | TK-10 renal 115% | ACHN renal 94.9% | CAKI-1 renal 110% | A498 renal 101% | CCRF-CEM leukemia 81.4% | MOLT-4 leukemia 83.8%
